# Laboratory results published in PubChem BioAssay AID1508601 (ICCB-Longwood Screening Facility, Harvard Medical School, 2020).
# Screen size: about 5,700 compounds; about 85 (1%) were called active. Rule as the data show it: active = p53-positive nuclei above about 36% (passing the limit was not always enough); inactive = the rest. The list comes from a sample in which actives are over-represented; it also holds similar structures and randomly drawn compounds.
# Legend:
# [1] = nuclear p53 accumulation, HPV+ cells – imaging, p53-positive nuclei imaging, 24 h, 48 h (AID 1508601); conditions: 24/48 h
# [2] = biological target: Cellular tumor antigen p53 (Homo sapiens) (UniProt P04637); experiment: as above; conditions: 24/48 h, stronger effect = higher value
# [3] = measured here: cell number at 24 h, concentration not given here
# [4] = measured here: cell number at 48 h, concentration not given here
# [5] = measured here: p53 positive nuclei at 24 h, concentration not given here
# [6] = measured here: cell number at 24 h, Library stock concentration: 10 mM
# [7] = measured here: cell number at 48 h, Library stock concentration: 10 mM
# [8] = Library stock concentration: 10 mM
# [9] = measured here: p53 positive nuclei at 24 h, Library stock concentration: 10 mM
# [10] = measured here: cell number at 24 h, Library stock concentration: 3.33 mM
# [11] = measured here: cell number at 48 h, Library stock concentration: 3.33 mM
# [12] = Library stock concentration: 3.33 mM
# [13] = measured here: p53 positive nuclei at 24 h, Library stock concentration: 3.33 mM
# Sequence of Cellular tumor antigen p53 (Homo sapiens) (P04637 whole entry, looked up): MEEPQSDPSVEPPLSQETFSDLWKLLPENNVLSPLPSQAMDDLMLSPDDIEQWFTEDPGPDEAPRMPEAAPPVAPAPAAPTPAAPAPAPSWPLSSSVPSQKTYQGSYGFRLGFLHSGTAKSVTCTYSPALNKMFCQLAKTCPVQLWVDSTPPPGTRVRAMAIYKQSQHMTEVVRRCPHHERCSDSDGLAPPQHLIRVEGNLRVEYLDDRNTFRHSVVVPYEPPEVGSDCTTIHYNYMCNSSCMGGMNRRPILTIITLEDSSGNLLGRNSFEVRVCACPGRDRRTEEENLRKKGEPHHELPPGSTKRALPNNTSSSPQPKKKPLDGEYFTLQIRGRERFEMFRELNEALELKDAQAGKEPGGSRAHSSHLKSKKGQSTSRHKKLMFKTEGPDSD
structure (smiles),measurement,setting,value
CCCCCC(=O)/C=C/[C@H]1[C@H](O)CC(=O)[C@@H]1CCCCCCC(=O)O,"nuclei count, normalised",[1]; [3],107%
same,"nuclei count, normalised",[1]; [4],107%
same,"p53-positive nuclei, normalised",[2]; concentration not given here,-0.0323% (inactive)
same,"p53-positive nuclei, normalised",[2]; [5],-0.0183%
CCCCCNC(=O)N1CCC2(CC1)Nc1ccccc1N(CC1CC1)C2=O,"nuclei count, normalised",[1]; [3],105%
same,"nuclei count, normalised",[1]; [4],110%
same,"p53-positive nuclei, normalised",[2]; concentration not given here,-0.23% (inactive)
same,"p53-positive nuclei, normalised",[2]; [5],-0.154%
COc1ccc(N2C(=O)C(=Cc3ccc([N+](=O)[O-])s3)SC2=S)cc1,"nuclei count, normalised","[1]; measured here: cell number at 24 h, Library stock concentration: 500 nM",117%
same,"nuclei count, normalised","[1]; measured here: cell number at 24 h, Library stock concentration: 1.5 uM",113%
same,"nuclei count, normalised","[1]; measured here: cell number at 24 h, Library stock concentration: 4.6 uM",108%
same,"nuclei count, normalised","[1]; measured here: cell number at 24 h, Library stock concentration: 13.7 uM",110%
same,"nuclei count, normalised","[1]; measured here: cell number at 24 h, Library stock concentration: 41 uM",105%
same,"nuclei count, normalised","[1]; measured here: cell number at 24 h, Library stock concentration: 123 uM",88.7%
same,"nuclei count, normalised","[1]; measured here: cell number at 24 h, Library stock concentration: 370 uM",69.2%
same,"nuclei count, normalised","[1]; measured here: cell number at 24 h, Library stock concentration: 1.111 mM",62.1%
same,"nuclei count, normalised","[1]; measured here: cell number at 24 h, Library stock concentration: 3.333 mM",48.5%
same,"nuclei count, normalised",[1]; [6],37.6%
same,"nuclei count, normalised","[1]; measured here: cell number at 48 h, Library stock concentration: 500 nM",110%
same,"nuclei count, normalised","[1]; measured here: cell number at 48 h, Library stock concentration: 1.5 uM",106%
same,"nuclei count, normalised","[1]; measured here: cell number at 48 h, Library stock concentration: 4.6 uM",107%
same,"nuclei count, normalised","[1]; measured here: cell number at 48 h, Library stock concentration: 13.7 uM",104%
same,"nuclei count, normalised","[1]; measured here: cell number at 48 h, Library stock concentration: 41 uM",108%
same,"nuclei count, normalised","[1]; measured here: cell number at 48 h, Library stock concentration: 123 uM",87.8%
same,"nuclei count, normalised","[1]; measured here: cell number at 48 h, Library stock concentration: 370 uM",59.1%
same,"nuclei count, normalised","[1]; measured here: cell number at 48 h, Library stock concentration: 1.111 mM",49.4%
same,"nuclei count, normalised","[1]; measured here: cell number at 48 h, Library stock concentration: 3.333 mM",31.9%
same,"nuclei count, normalised",[1]; [7],24.4%
same,"p53-positive nuclei, normalised",[2]; Library stock concentration: 500 nM,0.221% (inactive)
same,"p53-positive nuclei, normalised",[2]; Library stock concentration: 1.5 uM,0.0846% (inactive)
same,"p53-positive nuclei, normalised",[2]; Library stock concentration: 4.6 uM,0.192% (inactive)
same,"p53-positive nuclei, normalised",[2]; Library stock concentration: 13.7 uM,-0.0302% (inactive)
same,"p53-positive nuclei, normalised",[2]; Library stock concentration: 41 uM,0.353% (inactive)
same,"p53-positive nuclei, normalised",[2]; Library stock concentration: 123 uM,5.11% (inactive)
same,"p53-positive nuclei, normalised",[2]; Library stock concentration: 370 uM,28.8% (inactive)
same,"p53-positive nuclei, normalised",[2]; Library stock concentration: 1.111 mM,38.4% (inactive)
same,"p53-positive nuclei, normalised",[2]; Library stock concentration: 3.333 mM,79.8% (active)
same,"p53-positive nuclei, normalised",[2]; [8],117% (active)
same,"p53-positive nuclei, normalised","[2]; measured here: p53 positive nuclei at 24 h, Library stock concentration: 500 nM",-0.0612%
same,"p53-positive nuclei, normalised","[2]; measured here: p53 positive nuclei at 24 h, Library stock concentration: 1.5 uM",0.0572%
same,"p53-positive nuclei, normalised","[2]; measured here: p53 positive nuclei at 24 h, Library stock concentration: 4.6 uM",0.0046%
same,"p53-positive nuclei, normalised","[2]; measured here: p53 positive nuclei at 24 h, Library stock concentration: 13.7 uM",0.00591%
same,"p53-positive nuclei, normalised","[2]; measured here: p53 positive nuclei at 24 h, Library stock concentration: 41 uM",0.0741%
same,"p53-positive nuclei, normalised","[2]; measured here: p53 positive nuclei at 24 h, Library stock concentration: 123 uM",5.3%
same,"p53-positive nuclei, normalised","[2]; measured here: p53 positive nuclei at 24 h, Library stock concentration: 370 uM",28.7%
same,"p53-positive nuclei, normalised","[2]; measured here: p53 positive nuclei at 24 h, Library stock concentration: 1.111 mM",41.6%
same,"p53-positive nuclei, normalised","[2]; measured here: p53 positive nuclei at 24 h, Library stock concentration: 3.333 mM",85.9%
same,"p53-positive nuclei, normalised",[2]; [9],121%
O=C(O)c1ccc(C=C2SC(=S)N(c3cccc(C(F)(F)F)c3)C2=O)cc1,"nuclei count, normalised",[1]; [10],76.4%
same,"nuclei count, normalised",[1]; [11],78.4%
same,"p53-positive nuclei, normalised",[2]; [12],-0.0579% (inactive)
same,"p53-positive nuclei, normalised",[2]; [13],-0.316%
C/C=C/C(=O)O[C@H](COCCCCCCCCCCCCCCCC)COP(=O)([O-])OCC[N+](C)(C)C,"nuclei count, normalised",[1]; [3],91.3%
same,"nuclei count, normalised",[1]; [4],103%
same,"p53-positive nuclei, normalised",[2]; concentration not given here,-0.0567% (inactive)
same,"p53-positive nuclei, normalised",[2]; [5],0.0947%
CCCCCCCCCCCCCCCCCC(=O)OCC,"nuclei count, normalised",[1]; [3],111%
same,"nuclei count, normalised",[1]; [4],110%
same,"p53-positive nuclei, normalised",[2]; concentration not given here,-0.0271% (inactive)
same,"p53-positive nuclei, normalised",[2]; [5],-0.00774%
N=c1ccn2c(n1)OC1C(O)C(CO)OC12 (stereo not given),"nuclei count, normalised",[1]; [10],61.4%
same,"nuclei count, normalised",[1]; [11],51.8%
same,"p53-positive nuclei, normalised",[2]; [12],0.1% (inactive)
same,"p53-positive nuclei, normalised",[2]; [13],-0.25%
Nc1cccc(OCc2ccccc2)c1,"nuclei count, normalised","[1]; measured here: cell number at 24 h, Library stock concentration: 46 uM",111%
same,"nuclei count, normalised","[1]; measured here: cell number at 24 h, Library stock concentration: 278 uM",109%
same,"nuclei count, normalised","[1]; measured here: cell number at 24 h, Library stock concentration: 1.67 mM",109%
same,"nuclei count, normalised",[1]; [6],99%
same,"nuclei count, normalised","[1]; measured here: cell number at 48 h, Library stock concentration: 46 uM",106%
same,"nuclei count, normalised","[1]; measured here: cell number at 48 h, Library stock concentration: 278 uM",111%
same,"nuclei count, normalised","[1]; measured here: cell number at 48 h, Library stock concentration: 1.67 mM",109%
same,"nuclei count, normalised",[1]; [7],103%
same,"p53-positive nuclei, normalised",[2]; Library stock concentration: 46 uM,-0.0623% (inactive)
same,"p53-positive nuclei, normalised",[2]; Library stock concentration: 278 uM,-0.108% (inactive)
same,"p53-positive nuclei, normalised",[2]; Library stock concentration: 1.67 mM,0.151% (inactive)
same,"p53-positive nuclei, normalised",[2]; [8],0.0982% (inactive)
same,"p53-positive nuclei, normalised","[2]; measured here: p53 positive nuclei at 24 h, Library stock concentration: 46 uM",-0.0998%
same,"p53-positive nuclei, normalised","[2]; measured here: p53 positive nuclei at 24 h, Library stock concentration: 278 uM",-0.155%
same,"p53-positive nuclei, normalised","[2]; measured here: p53 positive nuclei at 24 h, Library stock concentration: 1.67 mM",0.0148%
same,"p53-positive nuclei, normalised",[2]; [9],-0.152%
CN1CCC(c2c(O)cc(O)c3c(=O)cc(-c4ccccc4Cl)oc23)C1CO (stereo not given),"nuclei count, normalised","[1]; measured here: cell number at 24 h, Library stock concentration: 80 uM",103%
same,"nuclei count, normalised","[1]; measured here: cell number at 24 h, Library stock concentration: 400 uM",85.7%
same,"nuclei count, normalised","[1]; measured here: cell number at 24 h, Library stock concentration: 2 mM",35.8%
same,"nuclei count, normalised",[1]; [10],33.3%
same,"nuclei count, normalised",[1]; [6],24.1%
same,"nuclei count, normalised","[1]; measured here: cell number at 48 h, Library stock concentration: 80 uM",106%
same,"nuclei count, normalised","[1]; measured here: cell number at 48 h, Library stock concentration: 400 uM",84.1%
same,"nuclei count, normalised","[1]; measured here: cell number at 48 h, Library stock concentration: 2 mM",23.2%
same,"nuclei count, normalised",[1]; [11],26.2%
same,"nuclei count, normalised",[1]; [7],17.3%
same,"p53-positive nuclei, normalised",[2]; Library stock concentration: 80 uM,0.295% (inactive)
same,"p53-positive nuclei, normalised",[2]; Library stock concentration: 400 uM,16% (inactive)
same,"p53-positive nuclei, normalised",[2]; Library stock concentration: 2 mM,66% (active)
same,"p53-positive nuclei, normalised",[2]; [12],49.6% (inactive)
same,"p53-positive nuclei, normalised",[2]; [8],30.8% (inactive)
same,"p53-positive nuclei, normalised","[2]; measured here: p53 positive nuclei at 24 h, Library stock concentration: 80 uM",0.32%
same,"p53-positive nuclei, normalised","[2]; measured here: p53 positive nuclei at 24 h, Library stock concentration: 400 uM",6.89%
same,"p53-positive nuclei, normalised","[2]; measured here: p53 positive nuclei at 24 h, Library stock concentration: 2 mM",3.25%
same,"p53-positive nuclei, normalised",[2]; [13],3.39%
same,"p53-positive nuclei, normalised",[2]; [9],6.32%
